The sample as a whole holds a higher share of hits than the screen did.
TTR transcr act – activators of transthyretin transcription; SH-SY5Y TTR promoter Gaussia luciferase, luminescence; 100% = recombinant luciferase protein wells; activation, % at 16.7 µM; 92,000 compounds, 1.3% hits; AID 1117267;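 active means activation above the mean of all tested compounds plus 3 SD, cut at about 9.5% in these data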;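 further: cells exposed to compounds for one day before reading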
TTR inh HuH7 – HuH7 TTR transcription inhibition, counter-screen. 1,100 compounds, 4% hits. HuH7 TTR promoter-Gaussia luciferase reporter, luminescence. inhibition, % at 16.7 µM. shares compounds with TTR transcr act. AID 1117279;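 active means average inhibition above the solvent-only control wells' mean plus 3 SD, cut at about 15% in these data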;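 further: inhibitors lower well luminescence so higher value means more inhibition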
TTR act confirm – confirmation of human transthyretin transcription activators; shares compounds with TTR transcr act; SHSY5Y TTR promoter Gaussia luciferase, luminescence; 100% = purified Lucia enzyme wells, no cells; activation, % at 16.7 µM; 1,100 tested, under 10 active; AID 1117280;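 active means mean activation above a set limit taken from the earlier primary screen, cut at about 11% in these data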
Each line names hits and unclear results; the compound was inactive in the other large screens (follow-up assays come after a bar, where shown).

COc1ccccc1NC(=S)N1CCOCC1	none
Cc1ccc([C@H]2C[C@@H](n3cc(-c4ccc(F)cc4)nn3)[C@H](O)CN2CC2CCCCC2)cc1	none
O=C(NCc1ccccc1)N1CCC(Cc2ccccc2)CC1	none
COc1ccc(NC(=O)C(F)(OC)C(F)(F)F)c(OC)c1 (configuration not stated)	TTR transcr act 14 | TTR inh HuH7 inactive | TTR act confirm inactive
c1ccc(-c2nc3ccccn3c2-c2ccccc2)cc1	none
CCN1CCCC(NC(=O)c2scc3c2CCCC3)C1 (configuration not stated)	none
Cc1ccc(-n2cc(C(=O)O)c(=O)cc2C)c(C)c1	none
Cc1cc(NS(=O)(=O)c2cccc([N+](=O)[O-])c2)no1	none
COC(=O)c1ccccc1NC(=O)NC1CCCC1	TTR transcr act 15.0 | TTR inh HuH7 inactive | TTR act confirm inactive
O=C(Nc1ccc(F)cc1)c1ccccc1	none
Nc1nccnc1C(=O)N/N=C/c1ccco1	none
CC(=O)Nc1ccc(S(=O)(=O)Nc2ccc3ccccc3n2)cc1	none
COc1ccc2cc(Br)ccc2c1CC(=O)N1CCCC1	none
O=S1(=O)c2c(cccc2N2CC[C@@H](O)C2)O[C@@H]2CCN1C2	none
COc1cccc(C(=O)NOCc2ccc(C)cc2)c1OC	TTR transcr act 9.7 | TTR inh HuH7 inactive | TTR act confirm inactive
CN(C)/C=C(/C(=O)c1ccc(Cl)cc1Cl)S(=O)(=O)c1ccccc1	none
COc1ccccc1N/N=C/c1ccc2c(c1)OCO2	none
CCCOc1ccc(N2C(=O)CC(SC(=NC)Nc3ccc(F)cc3)C2=O)cc1 (configuration not stated)	none
CCc1ccccc1NC(=O)C1CCCN(c2ncccn2)C1 (configuration not stated)	TTR transcr act 12 | TTR inh HuH7 inactive | TTR act confirm inactive
CCOC(=O)NC(CC(=O)O)c1ccc(OC)c(OC)c1 (configuration not stated)	TTR transcr act 9.7 | TTR inh HuH7 inactive | TTR act confirm inactive
COc1ccc(Nc2nnc(-c3ccccc3)c3ccccc23)cc1C(=O)N1CCCCC1	none
CCC(C)C(=O)Nc1ccc(OC)cc1OC (configuration not stated)	none
CCCc1cc(=O)[nH]c(Nc2ccc(O)cc2)n1	TTR transcr act 18.7 | TTR inh HuH7 inactive | TTR act confirm inactive
CC(C(=O)NN=C(c1ccccc1)c1ccccc1)N1CCOCC1 (configuration not stated)	none
c1ccc(COc2ncnc3c2ncn3CCCNCc2ccccn2)cc1	none
CCOc1ccc(N(C(=O)c2ccccc2Cl)C2=NC(C)(C)CS2)cc1	none
Cc1cnc(NC(=O)CCCc2nc3ccccc3s2)s1	TTR transcr act 12.6 | TTR inh HuH7 15.9 | TTR act confirm inactive
O=C(O)COc1ccccc1C1C2C(=O)N(c3ccccc3)C(=O)C2ON1c1ccccc1 (configuration not stated)	none
COc1ccc(N(CC(=O)Nc2c(C)n(C)n(-c3ccccc3)c2=O)S(=O)(=O)c2ccc(F)cc2)cc1	none
CC1=C(C(=O)Nc2cccc(C(=O)NC(C)c3ccccc3)c2)SCCO1 (configuration not stated)	TTR transcr act 11 | TTR inh HuH7 inactive | TTR act confirm inactive
CC1CCN(c2ccccc2NC(=O)c2ccc(C#N)cc2F)CC1	none
COc1cc(CCC(=O)OCC(=O)Nc2c(C)cc(C)cc2C)cc(OC)c1OC	none
Cc1ccc(CCNC(=O)C2CCC(CNc3c(N4CCCC4)c(=O)c3=O)CC2)cc1 (configuration not stated)	none
COc1ccc(S(=O)(=O)N(C)C[C@H]2Oc3ncc(C#CC4(O)CCCC4)cc3C(=O)N([C@@H](C)CO)C[C@@H]2C)cc1	none
O=C(Nc1cccc(Cl)c1)Nc1ccc2c(c1)C(=O)OC2	none
Cc1ccc(S(=O)(=O)N(C)C)cc1NC(=O)CSc1ccc2c(c1)OCCO2	none
O=C(NC(=S)Nc1ccccc1N1CCOCC1)c1ccc(Br)cc1	none
Cc1cc2c(c(=O)o1)C(c1cccs1)C(C#N)=C(N)O2 (configuration not stated)	none
O=C(Nc1ccccc1)NC1CCCCCCC1	none
c1ccc(-c2nnc(-c3ccccn3)nn2)nc1	TTR transcr act 10 | TTR inh HuH7 inactive | TTR act confirm inactive
Cc1ccccc1Nc1ncnc2c1cnn2Cc1ccccc1	none
Cc1ccc(CNC(=O)Cc2nc3nc(C)cc(C)n3n2)cc1	none
CC(C(=O)Nc1ccc(C#N)cc1)N(C)Cc1cccs1 (configuration not stated)	none
CC(C)CCNC(=O)[C@@H](Cc1ccccc1)NC(=O)CC[C@H]1O[C@@H](n2ccc(=O)[nH]c2=O)[C@H](O)[C@@H]1O	none
CC(=O)C1C(C)CC2C3CCC4CC(=O)CCC4(C)C3CCC21C (configuration not stated)	none
O=C(Nc1cccc(C(=O)Nc2ccc(Br)cc2)c1)c1ccccc1	none
O=C(Nc1ccccc1)c1ccn[nH]1	TTR transcr act 15 | TTR inh HuH7 inactive | TTR act confirm inactive
CCCCNCc1cc(OC)c(OCC(N)=O)cc1Br	none
CC(=C/C(=O)O)/C=C/c1ccco1	none
CC1(C(=O)NC2CCCCC2)CCC(=O)N1CC(F)(F)F (configuration not stated)	none
Cc1ccc(NC(=O)COC(=O)c2ccc(S(=O)(=O)NCc3ccco3)cc2)cc1	none
O=C(NCCc1ccccc1)OCc1cn(Cc2c(F)cccc2F)nn1	none
COC(=O)c1cc(CSc2nnc(-c3ccccc3)c(-c3ccccc3)n2)oc1C	none
COc1ccc(C2C(C#N)=C(N)OC3=C2C(=O)CC(C)(C)C3)cc1 (configuration not stated)	none
COc1ccc(C(=O)CSc2ccc(-c3ccccc3)nn2)cc1	none
CCOC(=O)[C@@]12CCCC=C1N(CCc1ccc(Cl)cc1)C(=O)[C@H]2CC(=O)N1CCN(C(=O)c2ccco2)CC1	none
CCCCn1c(N)c(N(CC(C)C)C(=O)C2CC(=O)N(c3ccc(C)cc3)C2)c(=O)[nH]c1=O (configuration not stated)	none
COc1ccc(C(C)n2c(C)c3c(C)nnc(C)c3c2C)cc1 (configuration not stated)	TTR transcr act 9.8 | TTR inh HuH7 inactive | TTR act confirm inactive
COc1ccccc1C(=O)Nc1cccc(SC)c1	none
Cc1nc(-c2cc(C#N)c(=O)[nH]c2C)cs1	TTR transcr act 16 | TTR inh HuH7 inactive | TTR act confirm inactive
NC(=O)c1cccnc1Oc1ccc(Cl)cc1Cl	none
CCC(C)NCCCCOc1ccc(Br)cc1 (configuration not stated)	TTR transcr act 10 | TTR inh HuH7 inactive | TTR act confirm inactive
OCc1c(Cl)nc2ccccn12	none
CCOc1ccc(C(NC(=O)/C=C/c2ccco2)c2ccc(OC)c(OC)c2)cc1 (configuration not stated)	none
O=C(CN(Cc1ccc(Br)cc1)S(=O)(=O)c1ccccc1)NCc1ccccn1	TTR transcr act 21.9 | TTR inh HuH7 inactive | TTR act confirm inactive
CN(C)S(=O)(=O)N1CCCC(C(=O)c2ccc(-c3ccccc3)c(F)c2)C1 (configuration not stated)	none
O=c1[nH]nc(Cc2ccc(Cl)cc2Cl)c2ccccc12	none
Cc1cc(NCCO)c2cc(O)ccc2n1	none
COc1ccc(CCN2CC(C(=O)NCc3cnn(C(C)C)c3)CCC2=O)cc1 (configuration not stated)	none
COc1ccc(N2CCN(C(=O)CNC(=O)c3cccs3)CC2)cc1	none
O=C(CSc1ccc(Cl)cc1)Nc1cccc(-c2nc3ncccc3o2)c1	none

Bioassay records as filed in PubChem BioAssay.
